Several values for one entry are separate records, joined by “and”; a condition that tells them apart may be missing. Equal entries are not always repeated. Where a structure was tested more than once in an assay, its records may differ in their call. Activity calls are given as the source filed them. The calls were made as follows: active = hit-call score of the fitted dose curve at least 0.9, where 1 is the maximum; inactive = score below 0.9.

Read-out in this assay: Interferon-gamma inducible Protein 10 (IP10), CXCL10 (gene 3627)
Put plainly: BSK_hDFCGF_IP10: BioMAP Diversity Plus: hDFCGF Assay for Interferon-gamma inducible Protein 10 (IP10) Biomarker Activity (AID 2283053). Particulars: primary human foreskin fibroblasts; actives raise or lower the signal. On the procedure: BSK_hDFCGF is a cell-based, multiplexed-readout assay that uses foreskin fibroblast, a human skin primary cell, with measurements taken at 24 hours after chemical dosing in a 96-well plate.BSK_hDFCGF_IP10 is an assay component measured in the BSK_hDFCGF assay. It measures IP-10 antibody related to regulation of gene expression using ELISA technology.Data from the assay component BSK_hDFCGF_IP10 was analyzed into 1 assay endpoint. This assay endpoint, BSK_hDFCGF_IP10, was analyzed with bidirectional fitting relative to DMSO as the negative control and baseline of activity. Using a type of binding reporter, gain or loss-of-signal activity can be used to understand changes in the signaling as they relate to the gene CXCL10. Furthermore, this assay endpoint can be referred to as a primary readout, because this assay has produced multiple assay endpoints where this one serves a signaling function. To generalize the intended target to other relatable targets, this assay endpoint is annotated to the cytokine intended target family, where the subfamily is chemotactic factor.
The levels of cell surface (or secreted, indicated by the prefix "s") biomarker endpoints were measured by ELISA. Overt cytotoxicity to cells in confluent adherent cultures (all systems other than the BT system) was assessed by measuring total protein levels using sulforhodamine B (SRB) staining in parallel cultures at the time of biomarker measurements, indicated as SRB endpoints. For proliferation assays for adherent cell types, individual cell types are cultured at sub-confluence and relative cell numbers quantified by SRB staining at time points optimized for each system (48 h: 3C and CASM3C systems; 72 h: BT and HDF3CGF systems; 96 h: SAg system). SRB was performed by staining cells with 0.1% SRB after fixation with 10% TCA and reading wells at 560 nm.Viability and proliferation of PBMC (T cells) was quantified by Alamar Blue reduction for the SAg and BT systems. For PBMC viability (referred to as PBMC Cytotoxicity within the assay endpoint names), cells were plated (75,000/well in a 96-well plate) and then chemical samples added for 1 h before addition of activators, SEB and TSST-1 (20 ng/mL final concentration each). Cells were incubated for 90 h. Then, Alamar Blue (20 uL/well) (Invitrogen, Cat DAL1100) was added for 6 h, and the plates were read with a fluorescence microplate reader at 546/580 nm (excitation/emission). For PBMC proliferation, cells were plated and activated as above but incubated for only 16 h prior to addition of Alamar Blue. Plates were read after 6 h.
Turning to `CC(Cl)(Cl)C(=O)O`, the result was inactive.

Take `CC(C)(C)c1ccc(O)cc1`: the outcome was inactive.

For `c1nc[nH]n1`, the result was inactive.

Turning to `O=S(=O)(F)C(F)(F)C(F)(F)C(F)(F)C(F)(F)C(F)(F)C(F)(F)C(F)(F)C(F)(F)F`, the result was inactive.

A word on the AC50: it is the midpoint of the concentration-response curve, whichever way the signal moves. On to `CCCCC(CC)COP(=O)(Oc1ccccc1)Oc1ccccc1` (stereo not given), for which the half-maximal activity concentration (AC50) was 4.03 µM (active).

With `C=CC(=O)OCC(CC)(COC(=O)C=C)COC(=O)C=C`, the AC50 is 1.71 µM (active).

As to `O=c1ssc(Cl)c1Cl`, the AC50 is 3.7 µM (active).

`CCOP(=S)(OCC)SCSc1ccc(Cl)cc1`: the AC50 is 8.28 µM (active).

As to `O=C(O)C=CC(F)(C(F)(F)F)C(F)(F)F`, the result was inactive.

With `OCC1CO1` (stereo not given), the result was inactive.

As to `CCCCc1ccccc1`, the result was inactive.

As to `O=[N+]([O-])c1ccccc1`, the outcome was inactive.

Regarding `COCCOCCO`, the outcome was inactive.

In the case of `OCC(F)(F)OC(F)(F)C(F)(F)OC(F)(F)C(F)(F)OC(F)(F)F`, the outcome was inactive.

On to `N#Cc1cc([N+](=O)[O-])ccc1N`, for which the result was inactive.

Consider `CCOP(=S)(S)OCC`, for which the outcome was inactive.

As to `CCC(C)(C)c1ccc(O)cc1`, the outcome was inactive.

Regarding `CC(Cc1ccc(OCC(=O)O)cc1)NCC(O)c1csc(C(F)(F)F)n1` (stereo not given), the outcome was inactive.

Consider `Nc1ccc(Cl)cc1`, for which the outcome was inactive.

`CCOS(=O)(=O)OCC`: the result was inactive.

Regarding `O=P(Oc1ccccc1)(Oc1ccccc1)Oc1ccccc1`, the outcome was inactive.

For `OCC(F)(F)OC(F)(F)C(F)(F)OC(F)(F)C(F)(F)OC(F)(F)CO`, the concentration at half-maximal activity (AC50) is 26.5 µM (active) and 24.2 µM (active).

As for `c1ccc(OP(Oc2ccccc2)Oc2ccccc2)cc1`, the result was inactive.

As to `c1ccc2c(c1)Nc1ccccc1S2`, the AC50 is 20 µM (active).

Consider `O=C(O)C(F)(OC(F)(F)C(F)(F)C(F)(F)F)C(F)(F)F` (stereo not given), for which the result was inactive.

As for `[N-]=[N+]=[N-]`, the outcome was inactive.

As to `CCCCN(CCCC)N=O`, the result was inactive.

With `O=P1(N(CCCl)CCCl)NCCCO1` (stereo not given), the outcome was inactive.

Regarding `ClC1=C(Cl)C2(Cl)C3C(Cl)C(Cl)CC3C1(Cl)C2(Cl)Cl` (stereo not given), the AC50 is 7.58 µM (active).

As for `c1cc2c3c(cccc3c1)CC2`, the outcome was inactive.

Take `CC(O)C(F)(F)C(F)(F)F` (stereo not given): the result was inactive.

Take `Cc1cccc(N)c1`: the result was inactive.

`CCCCC(CC)COC(=O)c1c(Br)c(Br)c(Br)c(Br)c1C(=O)OCC(CC)CCCC` (stereo not given): the outcome was inactive.

With `C=CC(=O)OCC(F)(F)C(F)F`, the half-maximal activity concentration (AC50) was 34.9 µM (active) and 29.2 µM (active).

Turning to `O=C(O)C(F)(F)C(F)(F)C(=O)O`, the result was inactive and the AC50 was 17.2 µM (active).

Turning to `Cc1ccc([N+](=O)[O-])cc1C`, the outcome was inactive.

With `COP(N)(=S)OC`, the result was inactive.

Turning to `O=[N+]([O-])c1ccc(Cl)c(Cl)c1`, the outcome was inactive.

As to `Cc1ccc(O)cc1C`, the outcome was inactive.
